This note sets out measurements from PMC9574860, “Chemical Toolkit for PARK7: Potent, Selective, and High-Throughput” (Journal of Medicinal Chemistry, 2022).

Screen size: about 7,900 compounds; about 400 (5.1%) showed an effect of 50% or more. This excerpt belongs to a sample that is enriched for strong results.

Parkinson's disease protein 7 (PARK7/DJ1), sequence (Q99497 whole entry, looked up, the tested form may be a part): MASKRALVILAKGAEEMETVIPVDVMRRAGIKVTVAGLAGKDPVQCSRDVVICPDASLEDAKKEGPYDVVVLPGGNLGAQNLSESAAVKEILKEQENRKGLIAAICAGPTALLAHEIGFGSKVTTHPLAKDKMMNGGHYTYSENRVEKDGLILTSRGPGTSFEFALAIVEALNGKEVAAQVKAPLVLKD

The target in the assay is Parkinson's disease protein 7 (PARK7/DJ1) (human, UniProt Q99497). Nature of the assay: primary screen, percent inhibition; read as competition with a fluorescent probe by fluorescence polarization; higher = more effect of the substance. The following applies: 100 µM. The method, boiled down:
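Covalent fragments at 100 μM final were incubated 2 h with 0.2 μM PARK7, then 20 nM probe JYQ-107 added for a further 2 h. Fluorescence polarization read at 480/520 nm; relative FP loss versus reference controls gave remaining enzyme activity.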
Take `C=CC(=O)Nc1ccc2ccc(=O)n(C)c2c1`: the Inhibition % was 7.33%.

In the case of `O=C(CCl)N1CCN(Cc2ccc3c(c2)OCCO3)CC1`, the Inhibition % stood at 15.8%. As to `CC(CNc1nccnc1C#N)c1ccc(F)c(F)c1` (stereo not shown), the Inhibition % came out at 22.4%. Turning to `N#Cc1c(Cl)nc2sccn12`, the Inhibition % amounted to 4.22%. Consider `C=CC(=O)N1CCN(c2c(F)cccc2OC)CC1`, for which the Inhibition % is 12%. On to `CC(=O)Nc1ccc(C(=O)CCl)cc1`, for which the Inhibition % was found to be 82.5%. On to `O=C(CCl)Nc1cc(C(F)(F)F)ccc1Cl`, for which the Inhibition % was 4.72%. Take `Cn1cccc1C(=O)CCl`: the Inhibition % was 8.03%. Consider `CCCN1CCN(c2oc(-c3ccco3)nc2C#N)CC1`, for which the Inhibition % is listed as 9.64%. `C=CC(=O)Nc1cn(C)nc1C(C)C`: the Inhibition % was determined as 8.9%. `Cc1sc(NC(=O)CCl)c(C)c1C`: the Inhibition % turned out to be 56.3%. To `C=CC(=O)N(C)Cc1cnc(N(C)C)nc1` belongs 5.02%; to `O=C(O)Cc1ccccc1CS`, 89.6%. Regarding `COc1ccc(C(=O)CCl)c(OC)c1`, the Inhibition % is given as 41.1%.

Take `Cc1csc(N(C(=O)CCl)c2ccccc2)n1`: the Inhibition % was 87.3%.

`CC(=O)NCCc1ccc(C(=O)CCl)cc1F`: the Inhibition % was 81.3%.

For the molecule `COCc1ncsc1C(=O)Nc1cccc(S(=O)(=O)F)c1`, the Inhibition % is on record as 8.52%. The same measure for `CNC(=O)CNS(=O)(=O)C=Cc1ccccc1`: 6.07%; for `O=c1[nH]c(=O)n(CCC2OCCO2)cc1Cl`: 5.36%; for `C=CC(=O)N1CCN2CCOCC2C1` (stereo not shown): 8.35%. On to `Cn1cc(B2OC(C)(C)C(C)(C)O2)cn1`, for which the Inhibition % is given as 4.89%.

As to `CC1=NOC(=O)C1CCC(=O)O` (stereo not shown), the Inhibition % is reported as 8.64%. On to `C=CC(=O)N1CCCCC1c1noc(C)n1` (stereo not shown), for which the Inhibition % is recorded as 3.88%. Consider `CCOc1ccc(S(=O)(=O)n2nc(C)cc2C)cc1C`, for which the Inhibition % is 7.03%.

For the molecule `N#CC(=Cc1ccc(N2CCOCC2)cc1)C(N)=O`, the Inhibition % is 12.7%. `O=C(CCl)N1CCC(c2ccccc2)=N1`: the Inhibition % stood at 90.5%.

`O=C(CCl)c1cc(F)ccc1O`: the Inhibition % worked out at 38.8%. Turning to `C=CC(=O)NCCc1cncnc1`, the Inhibition % is 10.1%. The same measure for `N#Cc1nc(-c2ccco2)oc1N1CCNCC1`: 9.97%. For `N#CN(Cc1nnc(C2CCC2)o1)c1ccc(F)c(Cl)c1`, the Inhibition % was -0.412%. For the molecule `O=C(CCl)N1CC=C(c2c[nH]c3ccccc23)CC1`, the Inhibition % came to 51.5%.

Regarding `O=C(CCl)Nc1ccc(Cl)cc1Cl`, the Inhibition % was determined as 18%. `Cc1nn(C)c(Cl)c1C=CC(=O)N1CCC(C(=O)O)C1.Cl` (stereo not shown): the Inhibition % is recorded as 7.34%. For the molecule `CCCc1cc(NC(=O)CCl)n(-c2ccccc2)n1`, the Inhibition % came out at 31.6%. For `CN(CC(=O)Nc1ccc(F)cc1)C(=O)CCl`, the Inhibition % was found to be 94.2%. Consider `O=C(CCl)N(C1CCCC1)C1CC1`, for which the Inhibition % is reported as 51.2%.

On to `CC1(C)OB(c2ccc(S(=O)(=O)NCCO)cc2)OC1(C)C`, for which the Inhibition % came to 4.41%. For `COCc1cccnc1C#N`, the Inhibition % is given as 2.34%. To `O=C(CCl)NCC1CCCO1` (stereo not shown) belongs 5.15%.

Consider `C=CC(=O)N1CC(C)OC(C(F)(F)F)C1` (stereo not shown), for which the Inhibition % was 14.7%. To `N#Cc1nc(N2CCOCC2)ccc1Cl` belongs 8.71%. To `O=S(=O)(F)CC1CCOCC1` belongs 10.5%; to `CCOc1ccc(CN(C)C(=O)CCl)cc1`, 67.6%; to `Cc1nn(C)c(NS(=O)(=O)C=Cc2ccccc2)c1C`, 11.2%. For `CN1C(=O)CCc2cc(C(=O)CCl)ccc21`, the Inhibition % is on record as 19.5%. With `C=CC(=O)N1CCCC(c2n[nH]c(=O)o2)C1` (stereo not shown), the Inhibition % was 1.49%. For the molecule `CCC(C#N)NS(=O)(=O)c1ccc(S(=O)(=O)F)cc1` (stereo not shown), the Inhibition % is recorded as 31.6%. `Cc1ccc(NC(=O)CCl)cc1Br`: the Inhibition % worked out at 75%. As for `C=CC(=O)NCCc1nc2c(C)cccc2o1`, the Inhibition % was 9.51%. In the case of `CCC(CSC)Nc1ccc(C#N)nc1` (stereo not shown), the Inhibition % was determined as 11.4%. Regarding `C=CC(=O)Nc1cc(CC(C)(C)C)nn1C`, the Inhibition % was 8.54%. Turning to `Cc1cc(C)nc(S)n1`, the Inhibition % was 17.2%. Turning to `Nc1ncnc2c1ncn2CCCCl`, the Inhibition % is on record as 2.3%. `CCCc1cc(=O)[nH]c(S)n1`: the Inhibition % was 8.86%.

For `CC(=O)Nc1ccc(OC(=O)N(C)C)cc1`, the Inhibition % is listed as 10.8%.

Consider `O=C(c1ccccc1)N1CC(S(=O)(=O)F)C1`, for which the Inhibition % turned out to be 35.6%. `O=C(O)c1ccoc1CS`: the Inhibition % is reported as 64.1%.

As for `C=CC(=O)NC1CC(=O)N(CC)C1` (stereo not shown), the Inhibition % was found to be 8.72%. On to `N#CC(=Cc1ccc(CSC(F)F)o1)C(N)=O`, for which the Inhibition % was found to be 16.4%. To `CCn1cc(NS(=O)(=O)C=Cc2ccccc2)cn1` belongs 81.4%. The same measure for `C#CC(=O)Cc1ccccc1`: 7.8%; for `C=CC(=O)NCc1cccnc1N1CCOCC1`: 4.99%; for `Cc1nn(-c2ccccc2)c(C)c1NC(=O)CCl`: 6.29%. Take `CCC(NC(=O)CCl)c1ccc(Br)cc1` (stereo not shown): the Inhibition % is 5.16%. Regarding `C=CC(=O)N1Cc2cc(F)c(F)cc2C1`, the Inhibition % came out at 2.84%. As for `O=C(CCl)c1cnc(N2CCCCC2)s1`, the Inhibition % turned out to be 8.03%. As to `O=C(N1CCc2[nH]c3ccccc3c2C1)n1ccnc1`, the Inhibition % is given as 52.4%.
